TMEM16A act: TMEM16A chloride channel activators or potentiators, primary screen, cell-based, HTS. Anoctamin-1 (Mus musculus), Q8BHY3. HEK293 TMEM16A/YFP-H148Q/I152L, iodide quench fluorescence; active compounds read low. B-score at 10 µM. hit rate 0.3% among 340,000. AID 623877, 2012;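 active = fluorescence-ratio B-score plate-corrected deviation score at least 3 library SD below zero, with starting fluorescence score within 5 deviations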;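 also: channel opened by trigger with iodide after compound preincubation; score built on the fluorescence ratio of max minus min over baseline; more negative score means more quench and so TMEM16A activation or potentiation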
Target sequence (Q8BHY3 whole entry, looked up): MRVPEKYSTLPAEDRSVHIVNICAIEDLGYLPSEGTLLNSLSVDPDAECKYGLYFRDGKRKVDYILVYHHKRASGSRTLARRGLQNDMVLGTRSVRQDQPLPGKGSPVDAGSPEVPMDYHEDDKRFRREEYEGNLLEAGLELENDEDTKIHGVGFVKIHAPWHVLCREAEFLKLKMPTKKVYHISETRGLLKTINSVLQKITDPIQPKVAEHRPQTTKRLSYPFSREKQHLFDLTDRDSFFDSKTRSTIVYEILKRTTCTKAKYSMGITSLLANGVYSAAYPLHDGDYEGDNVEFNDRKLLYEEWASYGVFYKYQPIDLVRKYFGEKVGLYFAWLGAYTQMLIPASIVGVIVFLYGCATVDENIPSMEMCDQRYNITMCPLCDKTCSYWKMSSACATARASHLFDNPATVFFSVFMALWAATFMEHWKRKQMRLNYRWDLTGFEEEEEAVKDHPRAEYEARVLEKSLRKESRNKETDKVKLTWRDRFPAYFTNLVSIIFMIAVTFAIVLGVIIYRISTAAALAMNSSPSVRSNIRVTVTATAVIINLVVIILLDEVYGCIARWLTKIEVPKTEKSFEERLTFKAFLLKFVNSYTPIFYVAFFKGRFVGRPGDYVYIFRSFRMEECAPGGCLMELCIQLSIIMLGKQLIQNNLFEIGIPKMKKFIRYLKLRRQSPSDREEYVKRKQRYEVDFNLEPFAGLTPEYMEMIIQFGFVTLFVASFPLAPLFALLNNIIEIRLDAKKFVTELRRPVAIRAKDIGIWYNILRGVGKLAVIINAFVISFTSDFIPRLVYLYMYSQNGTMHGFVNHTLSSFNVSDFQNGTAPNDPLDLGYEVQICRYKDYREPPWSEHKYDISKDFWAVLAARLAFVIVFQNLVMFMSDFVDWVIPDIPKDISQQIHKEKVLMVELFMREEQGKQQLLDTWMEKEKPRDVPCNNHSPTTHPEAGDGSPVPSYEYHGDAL
ANO1 block: TMEM16A chloride channel inhibitors, primary screen, cell-based, HTS; normalized B-score (activity score, 25-100; higher = stronger inhibition) at 10 µM; HEK293 TMEM16A/YFP iodide influx fluorescence, ionomycin; AID 588511, 2011; hit rate 1.2% among 310,000; Anoctamin-1 (Mus musculus), Q8BHY3;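 active = ratio plate-corrected score three or more library SD toward inhibition, starting fluorescence score within five deviations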;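 also: score derived from kinetic fluorescence span divided by baseline fluorescence per well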
CHT allo act: CHT positive allosteric modulators, primary screen, cell-based, membrane potential dye, choline EC20; CHT-expressing cells; active compounds read high; LV-AA mutant CHT in HEK293 cells; B-score at 10 µM; hit rate 0.49% among 310,000; High affinity choline transporter 1 (Homo sapiens), Q9GZV3;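 active = initial fluorescence not abnormally high and integrated response B-score, plate-corrected, over 3 SD above library mean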
CHT block: inhibitors of human choline transporter CHT; hit rate 0.86% among 310,000; AID 488975, 2010; CHT-expressing cells, membrane potential dye, choline response; active compounds read low; B-score at 10 µM;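 active = B-score over 3 SD under the library average, and starting fluorescence ratio not unusually high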;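 also: choline stimulus applied at its EC90 after an EC20 pre-addition; B-score computed on integrated fluorescence ratio after choline addition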
CHT activ conf: CHT activators, confirmation, cell-based, membrane potential dye, duplicate; shares compounds with CHT allo act; CHT-expressing cells, membrane potential dye fluorescence (FDSS); % of choline EC20–EC90 response window; HEK293 expressing CHT LV-AA mutant; choline added at its EC20; activation, % at 10 µM; hit rate 91% among 2,500; AID 504833, 2011;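 active = primary screen active, with duplicate mean activation above negative control mean plus 3 SD, cut at about 11% in these data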
HEK293 MP dye: membrane potential response in parental HEK293 cells, counter-screen for CHT activator project, cell-based, membrane potential dye; shares compounds with CHT allo act; membrane potential dye fluorescence (FDSS); measured after EC20 choline addition; ratio readout change at 10 µM, hits read low; hit rate 62% among 2,500;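 active = duplicate-averaged ratio beyond 3 SD from buffer wells, up or down, though filed actives are nearly all decreases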
Starred values were filed as active, the others as inactive; i = inactive; / = not tested or not shown. Shown are actives, neighbours in structure and some others; about 2.3% of the full set was active somewhere.

SMILES	TMEM16A act	ANO1 block	CHT allo act	CHT block	CHT activ conf	HEK293 MP dye
CC(C)CCOC(=O)/C(=C/c1ccco1)NC(=O)/C=C/c1ccccc1	i	i	8.4*	i	16*	i
Cc1sc(NC(=O)Cn2[nH]c(=O)c3ccccc3c2=O)nc1-c1ccccc1	i	i	i	i	/	/
Cc1cc(C)c2c(=O)n(CC(=O)NCCCN3CCOCC3)sc2n1	i	i	i	i	/	/
Cc1nc(Oc2ccc(S(=O)(=O)N3CCOCC3)cc2Cl)c2c3c(sc2n1)CCCC3	i	i	i	i	/	/
COc1ccccc1CN(C)C(=O)C(c1ccccc1)c1ccccc1	i	i	11*	i	30*	i
Cc1ccnc(SCc2cn3c(C)cccc3n2)n1	i	i	7*	i	27*	-46*
CCc1ccc(-c2cc(C(F)(F)F)n3nc(C(=O)Nc4cnn(Cc5ccccc5C)c4)cc3n2)s1	i	i	i	i	/	/
COc1ccc(Cl)cc1C(Nc1cccnc1)c1ccc2cccnc2c1O (stereo unspecified)	i	i	i	i	19*	i
CCN1C(N(C)CCc2cccs2)=N[C@@H](c2ccccc2)C(C(=O)OC)=C1C	i	i	13*	i	26*	i
CN(C)c1cc(NC(=O)CN2CCOCC2)c2ccccc2n1	i	i	6.7*	i	33*	-45*
Cc1ccc(NC(=O)Cc2nc(-c3c[nH]c(C(=O)N4CCCC4)c3)cs2)c(C)c1	i	/	/	/	/	/
COc1ccc(CCn2c(SCCN3CCCCC3)nc3ccccc3c2=O)cc1OC	i	i	7.4*	i	56*	-60*
Cc1nnc(SCCn2c(N3CCN(C)CC3)nc3c2c(=O)n(C)c(=O)n3C)s1	i	i	7.7*	i	46*	-70*
CN1CCN(S(=O)(=O)c2ccc3c4c(cccc24)C(=O)N3)CC1	i	i	10*	i	84*	-85*
CN(C)c1cc[n+](Cc2c(Cl)cccc2Cl)cc1	i	i	6.8*	i	43*	-46*
S=C(NCc1ccc(Cl)cc1)Nc1ccc(Cl)cc1Cl	i	i	i	i	/	/
COc1ccccc1CNC(=O)c1cc(C)nc2ccccc12	i	i	i	i	/	/
CN(CC(=O)Nc1ccc(F)c(F)c1F)C(=O)c1cc(-c2ccncc2)nc2ccccc12	i	i	i	i	40*	i
O=C(O)c1ccc(N2C(=O)CC(SC(=NCc3ccc4c(c3)OCO4)Nc3ccccc3)C2=O)cc1 (stereo unspecified)	i	i	i	i	/	/
CCOc1ccc(-c2cnc3n2CCC3)cc1	i	i	i	i	50*	-39*
COc1ccc(CCNC(=O)C2CCN(C(=O)NC3CCCCC3)CC2)cc1	i	i	i	i	/	/
CCN(C(=O)c1cccc(S(=O)(=O)N(C)C)c1)C12CC3CC(CC(C3)C1)C2	i	i	9.7*	i	14*	i
CCC[n+]1c(C)sc2c(OC)ccc(OC)c21	i	i	12*	i	47*	i
CN1CCN(c2nc(-c3ccccn3)nc3ccccc23)CC1	i	i	9.1*	i	55*	-94*
CNC(=S)N/N=C/c1cc(C)n(-c2ccc(Cl)c(Cl)c2)c1C	i	i	9.3*	i	8	i
SMILES	TMEM16A act	ANO1 block	CHT allo act	CHT block	CHT activ conf	HEK293 MP dye
CS(=O)(=O)NCCNc1ncc(C(F)(F)F)cc1Cl	i	i	i	i	/	/
CNC(=O)c1[nH]cnc1C(=O)NCC(=O)OCc1ccccc1	i	i	i	i	/	/
C(=N\Nc1ccccn1)/c1cccnc1	i	i	i	i	59*	-54*
O=S(=O)(c1ccc(Br)cc1)N1CCCc2ccccc21	i	i	i	i	/	/
CCc1nc2ccc(Cc3ccc4nc(CC)[nH]c4c3)cc2[nH]1	i	i	7.1*	i	49*	-52*
CN(Cc1ccccc1)C(=O)COC(=O)c1cc2ccccc2oc1=O	i	/	/	/	/	/
Cc1ccc(-n2nnc3c(=O)n(Cc4ccccn4)cnc32)cc1C	i	i	i	i	/	/
O=C(c1ccco1)N1CCN(C(=O)c2ccco2)C1=S	i	/	/	/	/	/
COc1ccc(N2CCN(C(=O)c3cc(S(=O)(=O)N4CCCCCC4)ccc3OC)CC2)cc1	i	/	/	/	/	/
O=C(NC1CCCCC1)C(c1cccs1)N(Cc1cccs1)C(=O)c1cccs1 (stereo unspecified)	i	i	9.2*	i	30*	i
CCN1CCCC1CNC(=O)c1cc2c(C)nc3ccccc3c2o1 (stereo unspecified)	i	i	i	i	/	/
O=C(N/N=C/c1cc(Br)cc([N+](=O)[O-])c1O)c1ccc(NC(=O)c2ccc(F)cc2)cc1	i	i	i	i	/	/
Cc1cc(N2CCN(C)CC2)nc(N2CCOCC2)n1	i	i	8.4*	i	45*	-91*
COc1cccc(N2CCN(C(=O)c3ccc(CS(=O)c4ccccc4Cl)o3)CC2)c1 (stereo unspecified)	i	i	i	i	50*	i
COCC(C)n1c(SCC(=O)N(C)C2CCS(=O)(=O)C2)nc2ccccc2c1=O (stereo unspecified)	i	i	i	i	/	/
Cc1ccc(-n2cc(CNCCCn3ccnc3C)c(-c3ccc(F)cc3)n2)cc1	i	i	i	i	32*	-32*
CCc1ccc(CN(C)C(=O)CCc2nc3ccccc3n(-c3ccc(OC)cc3)c2=O)cc1	i	100*	i	i	26*	i
Cc1cc(NC(=O)CSc2nnc(C)n2C)no1	i	i	i	i	/	/
Cc1nn(-c2ccccc2)c(N)c1Sc1ccc([N+](=O)[O-])cc1	i	i	6.9*	i	36*	i
CCCn1c(=O)c2ccccc2n2c(SCCNCCO)nnc12	i	i	9.1*	i	57*	-51*
CC(C)(C)OC(=O)N1Cc2ccccc2C[C@H]1C(=O)NC1CCCC1	i	i	i	i	2	i
CC(Oc1ccc(Br)cc1)C(=O)N1CCC(C(N)=O)CC1 (stereo unspecified)	i	i	i	i	/	/
CCCCCCCn1c(NC(=O)CC)nc2ccccc21	i	i	i	i	/	/
CS(=O)(=O)c1ccc(Cl)c(NC(=O)c2cc(=O)[nH]c3ccc(S(=O)(=O)N4CCOCC4)cc23)c1	i	i	i	i	/	/
CN(C)CCNC(=O)c1cc2c(=O)n(C)c3ccccc3c2n1C	i	i	i	i	42*	-33*
